From PubChem BioAssay (Tox21) come the findings set out here.

Inconclusive results are not listed. A number with no mark means an inactive call. Calls of active or inactive are those of the source. Calls come from the whole dose curve; as a rule, active = well fitted inhibition curve with a large enough effect in the repeat runs; inconclusive = weak or mixed curves, or effect the other way; inactive = no such curve, though single readings can be large or run the other way.
% is set by controls: 0 for no effect and ±100 for the full control effect; potency is the fitted concentration of half-maximal effect.

A short description of the assay: qHTS assay to identify small molecule antagonists of the retinoic acid receptor (RAR) signaling pathway (AID 1159552; note: nearly all actives have a fitted effect of over 50% in size). Conditions: C3RL4 RARE luciferase reporter, retinol-stimulated, 6 h; series mostly up to 92.4 µM; activity, negative = inhibition: at the top concentration. The method, boiled down:
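C3RL4 RARE-luc cells, overnight plating; retinol 1 uM final added right after compound; 6 hr 37 C; luciferase read at 30 min RT.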
With `c1ccc2c(c1)[nH]c1cnccc12`, the “activity, negative = inhibition” value is -1.32%.
Same read-out and setting: with `N#CCc1ccc(Cl)cc1` the figure was 12.3%; with `Oc1ccccc1Br`, -0.274%.
Turning to `Clc1ccc(CCC(Cn2ccnc2)Sc2c(Cl)cccc2Cl)cc1` (centres undefined), the “activity, negative = inhibition” value was -19.5% [at 42.5 µM].
The same measure, in the same setting: with `Cc1ccc(C(=O)Cl)cc1` the figure was 19.9%; with `C[As+](C)(C)CC(=O)[O-]`, -13.2%; with `N#C/C=C/c1ccccc1`, 2.03%.
As to `CCOP(=S)(OCC)SCS(=O)(=O)C(C)(C)C`, the “activity, negative = inhibition” value was 83.2%.
In the case of `CC(C)(c1ccc(O)c(-c2ccccc2)c1)c1ccc(O)c(-c2ccccc2)c1`, the Potency is 54.5 µM (active).
As for `CC(C)(COCC1CO1)COCC1CO1` (centres undefined), the “activity, negative = inhibition” value is 133%.
On to `N#CSCSC#N`, for which the Potency was 24.9 µM (active).
As to `COP(N)(=S)OC`, the “activity, negative = inhibition” value is 2.29%.
Still for that read-out and setting: with `Cc1cccc(OP(=O)(Oc2cccc(C)c2)Oc2cccc(C)c2)c1` the figure was -0.365%.
Same read-out and setting: in the case of `C=CCOC(N)=O` it was -1.73%; in that of `CC(=O)/C=C/c1ccc2c(c1)OCO2`, 6.02%.
Turning to `CCCCCCCCCC[N+](C)(C)CCCCCCCCCC`, the Potency was 12.2 µM (active).
Take `COc1ccc([N+](=O)[O-])cc1O`: the “activity, negative = inhibition” value was 6.42% [at 42.5 µM].
`Nc1ccc([N+](=O)[O-])cc1Cl`: the “activity, negative = inhibition” value is 26.9%.
With `C[C@H]1CC[C@@H]2[C@@H](C)[C@H]3[C@H](C[C@H]4[C@@H]5CC=C6CC(O[C@@H]7O[C@H](CO)[C@H](O)[C@H](O[C@@H]8O[C@H](CO)[C@@H](O)[C@H](O)[C@H]8O)[C@H]7O[C@H]7O[C@@H](C)[C@H](O)[C@@H](O)[C@H]7O)CC[C@]6(C)[C@H]5CC[C@]34C)N2C1` (some centres undefined), the Potency was 28.2 µM (active).
